The nature of assay [1]: yeast TOR pathway RPL19A-GFP modulators, primary screen, cell-based, S. cerevisiae, multiplex flow cytometry (AID 1862; in the data active means percent of DMSO control GFP below about 86%;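 further: lower values mimic rapamycin by blocking the RPL19A rise seen in DMSO cells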). Particulars: S. cerevisiae RPL19A-GFP strain, flow cytometry fluorescence, 3 h; at 10 µM; stronger effect = lower value. In general terms: A flow cytometer gives signals particle by particle.
A short description of assay [2]: modulators of MEP2-GFP levels in yeast, primary screen, S. cerevisiae, multiplex flow cytometry (AID 1867;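 active means GFP response, as percent of the DMSO control, above the screen-wide mean plus 3 SD, about 139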;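 further: median GFP channel fluorescence of barcode-gated MEP2-GFP cells measured by flow cytometry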). Particulars: S. cerevisiae MEP2-GFP strain, 3 h, at 10 µM, stronger effect = higher value, 100% means same as DMSO wells.
A short description of assay [3]: modulators of CIT2-GFP expression in yeast, primary screen, S. cerevisiae, GFP fusion, multiplex flow cytometry (AID 1870;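 active means percent response above a set limit, the screen-wide mean plus 3 SD, cut at about 130% in these data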;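 further: barcoded CIT2-GFP strain pooled with four other GFP strains with rapamycin as positive control; median GFP fluorescence per well over plate mean of DMSO wells so 100% = DMSO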). Particulars: 3 h, at 10 µM, stronger effect = higher value.
Assay [4] can be described thus: modulators of LAP4-GFP expression in yeast, primary screen, S. cerevisiae, multiplex flow cytometry (AID 1873;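 active means GFP signal, as percent of the solvent control, above the screen mean plus 3 SD, about 149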). Particulars: 3 h, at 10 µM, stronger effect = higher value.
A short description of assay [5]: modulators of AGP1-GFP expression in yeast TOR pathway, primary screen, cell-based, multiplex flow cytometry, S. cerevisiae (AID 1887;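 active means GFP signal above the screen-wide mean plus 3 SD, that is over about 124.5% of the solvent control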;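 further: AGP1-GFP fusion strain of S. cerevisiae within a five-strain barcoded multiplex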). Particulars: 3 h, at 10 µM, stronger effect = higher value.
A short description of assay [6]: inhibitors of CD8+ T cell-vesicle binding, pilot screen, LFA-1/ICAM-1 modulator project, MLPCN validation set, flow cytometry (AID 2523;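 active means response below a set limit, under 55% cells CD8-positive and vesicle-bound, and CD8 cells' 90th-percentile brightness under 279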;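 on vesicle binding response: mean PE anti-B7-1 fluorescence of CD8+ cells relative to row control; 100% = QL9-loaded vesicles with DMSO vehicle in the same plate row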). Particulars: 2C mouse CD8+ T cells, at 7 µM, stronger effect = lower value; double positive events: measured here: CD8+/vesicle+ event percentage.
Assay [7] has as its target Integrin beta-1 (Homo sapiens) + Integrin alpha-4 (Homo sapiens) (UniProt P13612+P05556). In words: inhibition of HUTS-21 binding to VLA-4, pilot screen, VLA-4 allosteric modulator project, U937 cells, HUTS-21 mAb, flow cytometry, validation set (AID 2674;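 active means inhibition above 50%, about 3 SD of the validation set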;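 further: antibody binding induced by the VLA-4 ligand LDV present at three times its Kd; 0% = LDV ligand with antibody and no compound and 100% = antibody without LDV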). Particulars: HUTS-21 LIBS mAb binding, at 6.7 µM, stronger effect = higher value, binding induced by LDV ligand.
Assay [8] is described as follows: superoxide lowering in aged yeast cells, pilot screen, validation compound set (AID 2706;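 active means superoxide response below 65% of plate, a cut near 3 SD across the whole screen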;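 further: yeast exposed to compound for one week at 30 degrees C before staining; 100% = mean of all compound wells on the same plate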). Particulars: S. cerevisiae aging, superoxide DHE fluorescence; at 10 µM; stronger effect = lower value.
The target of assay [9] is Beta-adrenergic receptor kinase 1 (Homo sapiens) (UniProt P25098). Description: GRK2 binders displacing RNA aptamer, biochemical, validation, human GRK2, bead flow cytometry (AID 488806;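 active means aptamer binding inhibition above 30%, about 3 SD of noise from non-fluorescent compounds; inactive means inhibition at or below 30%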). Particulars: bead-bound GRK2, FAM-aptamer displacement, at 10 µM, stronger effect = higher value.
Assay [10] concerns the target Beta-2 adrenergic receptor (Homo sapiens) (UniProt P07550). Description: beta2AR agonists driving receptor internalization, pilot screen, cell-based, FAP fluorogen, flow cytometry, validation set (AID 504459;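 active means percent response above 42, roughly 3 SD of non-fluorescent test compounds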;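 further: agonist-driven loss of surface beta2AR via internalization measured by FAP dye flow cytometry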). Particulars: Am2.2-beta2AR cells, FAP surface receptor flow cytometry; at 10 µM; stronger effect = higher value.
The target in assay [11] is AP-2 complex subunit beta (Homo sapiens) (UniProt P63010). In words: inhibitors of arrestin peptide binding to AP2, pilot screen, biochemical, validation set, GST-AP2 beads, flow cytometry (AID 504541).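 Further: AP2 carries R879A mutation and is captured from E. coli lysate; bead-bound FITC arrestin peptide fluorescence measuring arrestin peptide binding to AP2; 0% = DMSO wells and 100% = excess unlabeled arrestin peptide control.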 Particulars: FITC arrestin peptide, at 10 µM, stronger effect = higher value, AP2 beta2 appendage fragment, R879A mutant.
A short description of assay [12]: yeast V-ATPase proton transport modulators, S. cerevisiae, pHLuorin, HTS validation (AID 504600; in the data active means response above about 15%;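 further: plate controls were DMSO for no effect and reference compound for full effect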). Particulars: S. cerevisiae pHLuorin cytosolic pH, at 10 µM, stronger effect = higher value.
The subject of assay [13] is anti-desmoglein-3 scFv antibody binding to human DSG3. Description: inhibitors of anti-DSG3 scFv binding to DSG3, pilot screen, biochemical, validation compound set, bead-based, flow cytometry (AID 588368;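 active means binding below the plate cutoff, the plate median minus 3 SD, with a reading above zero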;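 further: signal is the median channel fluorescence of bead-bound GFP antibody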). Particulars: Protein G beads, DSG3-Fc, scFv-GFP binding, at 10 µM, stronger effect = lower value.
Assay [14] can be described thus: inhibitors of fungal efflux pumps CDR1, CDR2, MDR1, pilot screen, validation compound set, multiplex, phenotypic (AID 588506;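 active means efflux inhibition above 0.42, the validation set average plus 4 SD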;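 further: Nile Red retained in cells so higher fluorescence means more efflux inhibition; 0 = negative control wells and 1 = enniatin B 25 µM full block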). Particulars: S. cerevisiae pump-expressing triplex, Nile Red efflux flow cytometry; at 10 µM; stronger effect = higher value; the pumps come from Candida albicans.
The target of assay [15] is ATP-binding cassette sub-family B member 6 (Homo sapiens) (UniProt Q9NP58). Description: ABCB6 transporter inhibitors, pilot screen, K562-ABCB6 cells, flow cytometry, validation set (AID 588550;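 active means inhibition above the screen-wide mean plus 3 SD, about 51%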;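 further: 0% = DMSO wells and 100% = benzethonium chloride 70 µM positive control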). Particulars: K562-ABCB6 porphyrin accumulation, 1 h, at 10 µM, stronger effect = higher value.
Assay [16] can be described thus: promoters of myeloid differentiation in arrested cells, primary screen, cell-based, GFP/MAC1 double positive, flow cytometry, validation set (AID 588685;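 active means differentiation response of at least 50%, scaled between solvent and reference control, from cells with both markers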;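 further: compound exposure lasts four days before antibody staining and flow analysis; 0% = DMSO wells and 100% = 5 µM fulvestrant positive control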). Particulars: ER-HoxA9 marrow cells, stronger effect = higher value, normalized: vehicle 0, fulvestrant 100.

Records with an inconclusive call do not appear. Calls of active or inactive are those of the source.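 How the source made its calls, unless noted: active means inhibition above 54%, about 3 SD of non-fluorescent compounds; inactive means the rest.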

By inhibition is commonly meant the relative decrease from the control value, in per cent.

Chain of ATP-binding cassette sub-family B member 6 (Homo sapiens) (Q9NP58 whole entry, looked up): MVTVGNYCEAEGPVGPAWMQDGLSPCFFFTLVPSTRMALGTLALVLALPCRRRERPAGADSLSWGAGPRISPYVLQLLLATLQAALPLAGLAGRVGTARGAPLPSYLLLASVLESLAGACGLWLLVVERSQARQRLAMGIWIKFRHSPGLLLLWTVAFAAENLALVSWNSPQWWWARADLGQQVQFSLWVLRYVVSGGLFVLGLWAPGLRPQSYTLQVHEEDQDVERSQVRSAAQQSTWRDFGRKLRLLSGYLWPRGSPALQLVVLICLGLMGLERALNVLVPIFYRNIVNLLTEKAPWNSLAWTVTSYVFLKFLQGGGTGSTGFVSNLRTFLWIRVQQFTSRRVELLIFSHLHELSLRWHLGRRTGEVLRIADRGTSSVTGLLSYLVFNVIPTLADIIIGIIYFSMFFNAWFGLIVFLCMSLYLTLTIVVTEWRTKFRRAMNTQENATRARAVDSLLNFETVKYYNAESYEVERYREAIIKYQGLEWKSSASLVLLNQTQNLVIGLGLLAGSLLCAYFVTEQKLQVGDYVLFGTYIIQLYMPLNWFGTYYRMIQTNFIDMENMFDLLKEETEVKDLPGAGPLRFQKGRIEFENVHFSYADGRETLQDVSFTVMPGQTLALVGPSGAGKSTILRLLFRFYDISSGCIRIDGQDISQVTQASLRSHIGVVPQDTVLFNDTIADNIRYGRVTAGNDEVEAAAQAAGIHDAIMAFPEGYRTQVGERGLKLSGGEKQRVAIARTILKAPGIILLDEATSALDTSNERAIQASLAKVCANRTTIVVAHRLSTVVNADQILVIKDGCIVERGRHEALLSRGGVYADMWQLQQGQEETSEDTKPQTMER
Chain of Beta-2 adrenergic receptor (Homo sapiens) (P07550 whole entry, looked up): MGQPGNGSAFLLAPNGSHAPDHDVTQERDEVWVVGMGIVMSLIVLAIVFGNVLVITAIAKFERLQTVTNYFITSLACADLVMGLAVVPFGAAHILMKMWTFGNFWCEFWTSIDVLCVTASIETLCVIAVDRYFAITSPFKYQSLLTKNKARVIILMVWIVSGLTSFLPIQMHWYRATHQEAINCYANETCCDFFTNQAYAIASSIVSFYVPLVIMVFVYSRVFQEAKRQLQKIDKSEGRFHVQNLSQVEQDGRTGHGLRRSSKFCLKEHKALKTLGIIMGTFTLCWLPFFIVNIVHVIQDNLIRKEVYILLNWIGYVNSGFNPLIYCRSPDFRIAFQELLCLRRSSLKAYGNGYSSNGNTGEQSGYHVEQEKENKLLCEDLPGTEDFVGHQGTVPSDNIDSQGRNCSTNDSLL
Chain of Integrin beta-1 (Homo sapiens) + Integrin alpha-4 (Homo sapiens) (P05556 whole entry, looked up): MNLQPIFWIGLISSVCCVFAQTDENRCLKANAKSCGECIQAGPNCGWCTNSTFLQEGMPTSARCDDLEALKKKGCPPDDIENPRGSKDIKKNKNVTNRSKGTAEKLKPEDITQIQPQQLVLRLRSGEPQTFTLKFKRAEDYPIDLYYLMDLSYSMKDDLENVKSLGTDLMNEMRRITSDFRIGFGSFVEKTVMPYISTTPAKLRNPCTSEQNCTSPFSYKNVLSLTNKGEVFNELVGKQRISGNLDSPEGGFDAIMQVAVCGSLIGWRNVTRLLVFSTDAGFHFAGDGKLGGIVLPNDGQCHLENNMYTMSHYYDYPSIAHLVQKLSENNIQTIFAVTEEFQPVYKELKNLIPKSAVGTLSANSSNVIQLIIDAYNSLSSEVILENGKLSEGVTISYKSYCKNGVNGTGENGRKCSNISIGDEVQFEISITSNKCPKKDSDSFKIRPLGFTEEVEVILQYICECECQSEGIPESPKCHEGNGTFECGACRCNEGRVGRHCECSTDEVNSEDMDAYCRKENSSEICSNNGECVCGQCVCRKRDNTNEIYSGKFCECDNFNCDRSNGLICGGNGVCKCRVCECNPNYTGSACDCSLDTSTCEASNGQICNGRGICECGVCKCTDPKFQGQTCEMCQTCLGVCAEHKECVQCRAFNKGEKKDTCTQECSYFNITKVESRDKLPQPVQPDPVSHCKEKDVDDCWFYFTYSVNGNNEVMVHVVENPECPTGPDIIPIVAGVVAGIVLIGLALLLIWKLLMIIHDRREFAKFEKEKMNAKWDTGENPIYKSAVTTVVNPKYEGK
Chain of Integrin beta-1 (Homo sapiens) + Integrin alpha-4 (Homo sapiens) (P13612 whole entry, looked up): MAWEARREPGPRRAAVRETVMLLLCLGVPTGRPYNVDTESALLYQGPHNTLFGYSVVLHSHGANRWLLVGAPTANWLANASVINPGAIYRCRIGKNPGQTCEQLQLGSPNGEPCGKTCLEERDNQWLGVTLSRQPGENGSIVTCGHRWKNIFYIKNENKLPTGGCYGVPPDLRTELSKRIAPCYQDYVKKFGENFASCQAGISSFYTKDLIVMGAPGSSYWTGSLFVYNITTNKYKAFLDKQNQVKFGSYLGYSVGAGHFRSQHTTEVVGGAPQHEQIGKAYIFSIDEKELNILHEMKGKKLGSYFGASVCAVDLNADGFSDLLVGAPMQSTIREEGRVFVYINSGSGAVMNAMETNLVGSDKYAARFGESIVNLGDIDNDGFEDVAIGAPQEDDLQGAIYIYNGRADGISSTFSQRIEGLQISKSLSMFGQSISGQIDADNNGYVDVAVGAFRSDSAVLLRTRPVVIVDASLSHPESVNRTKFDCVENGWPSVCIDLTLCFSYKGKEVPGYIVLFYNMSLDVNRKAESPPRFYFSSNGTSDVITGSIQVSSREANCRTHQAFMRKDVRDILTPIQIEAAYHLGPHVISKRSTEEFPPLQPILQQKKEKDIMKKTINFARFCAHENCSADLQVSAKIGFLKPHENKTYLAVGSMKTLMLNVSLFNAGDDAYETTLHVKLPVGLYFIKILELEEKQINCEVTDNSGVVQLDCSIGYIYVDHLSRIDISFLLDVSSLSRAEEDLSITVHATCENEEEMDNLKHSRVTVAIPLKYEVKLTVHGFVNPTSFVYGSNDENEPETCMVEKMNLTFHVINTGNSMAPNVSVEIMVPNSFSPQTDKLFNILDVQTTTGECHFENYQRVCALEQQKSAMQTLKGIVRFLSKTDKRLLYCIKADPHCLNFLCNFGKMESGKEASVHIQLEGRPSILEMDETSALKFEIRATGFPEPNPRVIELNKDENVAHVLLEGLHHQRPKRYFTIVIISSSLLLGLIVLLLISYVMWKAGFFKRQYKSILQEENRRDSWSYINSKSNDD
Chain of AP-2 complex subunit beta (Homo sapiens) (P63010 whole entry, looked up, the tested form may be a part, one chain of several): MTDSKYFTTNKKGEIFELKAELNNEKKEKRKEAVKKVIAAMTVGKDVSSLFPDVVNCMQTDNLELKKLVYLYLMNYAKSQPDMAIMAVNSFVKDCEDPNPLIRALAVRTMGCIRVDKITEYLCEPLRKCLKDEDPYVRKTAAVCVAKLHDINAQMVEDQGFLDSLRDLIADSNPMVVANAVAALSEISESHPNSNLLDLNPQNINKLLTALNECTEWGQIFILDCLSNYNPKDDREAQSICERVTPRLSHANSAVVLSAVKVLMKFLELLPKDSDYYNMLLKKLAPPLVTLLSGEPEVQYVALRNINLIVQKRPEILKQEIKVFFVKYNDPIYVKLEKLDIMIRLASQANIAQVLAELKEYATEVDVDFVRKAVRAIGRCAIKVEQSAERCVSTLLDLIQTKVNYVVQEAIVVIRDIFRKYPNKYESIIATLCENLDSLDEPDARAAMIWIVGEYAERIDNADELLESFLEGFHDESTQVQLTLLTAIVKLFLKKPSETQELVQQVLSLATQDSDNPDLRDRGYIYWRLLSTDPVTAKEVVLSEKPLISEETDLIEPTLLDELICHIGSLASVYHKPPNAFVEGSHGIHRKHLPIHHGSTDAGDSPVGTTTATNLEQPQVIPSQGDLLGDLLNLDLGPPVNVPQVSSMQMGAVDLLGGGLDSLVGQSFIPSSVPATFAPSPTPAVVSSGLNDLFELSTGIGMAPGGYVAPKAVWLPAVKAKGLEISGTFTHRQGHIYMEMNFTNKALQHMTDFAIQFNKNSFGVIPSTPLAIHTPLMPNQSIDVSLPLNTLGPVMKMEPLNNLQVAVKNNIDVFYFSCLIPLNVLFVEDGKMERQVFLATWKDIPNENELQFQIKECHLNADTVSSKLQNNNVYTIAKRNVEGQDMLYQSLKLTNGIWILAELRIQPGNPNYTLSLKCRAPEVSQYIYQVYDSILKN
Chain of Beta-adrenergic receptor kinase 1 (Homo sapiens) (P25098 whole entry, looked up): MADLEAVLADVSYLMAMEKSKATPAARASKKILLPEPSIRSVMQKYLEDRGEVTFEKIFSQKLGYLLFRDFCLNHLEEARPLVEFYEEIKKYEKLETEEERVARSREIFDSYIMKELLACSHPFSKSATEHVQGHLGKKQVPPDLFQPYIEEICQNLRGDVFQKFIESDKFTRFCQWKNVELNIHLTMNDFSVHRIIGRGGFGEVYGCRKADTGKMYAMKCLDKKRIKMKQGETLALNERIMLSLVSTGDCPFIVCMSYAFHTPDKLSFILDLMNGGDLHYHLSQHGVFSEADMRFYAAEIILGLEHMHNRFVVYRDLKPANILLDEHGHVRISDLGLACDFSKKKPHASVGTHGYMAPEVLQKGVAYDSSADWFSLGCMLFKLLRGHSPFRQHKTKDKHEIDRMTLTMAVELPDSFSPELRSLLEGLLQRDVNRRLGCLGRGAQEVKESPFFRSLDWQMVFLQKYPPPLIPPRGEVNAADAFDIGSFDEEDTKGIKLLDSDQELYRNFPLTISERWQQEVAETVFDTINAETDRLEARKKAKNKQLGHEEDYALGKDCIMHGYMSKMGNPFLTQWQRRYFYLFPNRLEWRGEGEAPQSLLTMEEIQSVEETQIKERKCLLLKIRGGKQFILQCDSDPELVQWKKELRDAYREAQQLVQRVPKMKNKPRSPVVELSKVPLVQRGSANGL

On to `N/C(=N\OC(=O)/C=C/c1ccccc1)c1ccc(Br)cc1`, for which, in assay [1], the percent of DMSO control GFP was 103% (inactive). In addition, the GFP response vs DMSO in [2] was 106% (inactive); in assay [4] it was 101% (inactive). In assay [3], the percent response of DMSO control is 107% (inactive). Besides, the GFP response, % of DMSO in [5] is 94.2% (inactive). The same compound gave a double positive events in assay [6] of 65%. For the same compound, the vesicle binding response in assay [6] is 195% (inactive). In addition, the values for the inhibition in assay [7], in assay [11] and in assay [15] were -3.57% (inactive), 40.4% (inactive) and 13% (inactive), respectively. The superoxide response (% of plate) in assay [8] was 107% (inactive). Besides, the aptamer binding inhibition in assay [9] is 3% (inactive). Also, the response in [10] was 0.58% (inactive); in [12] it was -3.5% (inactive). In addition, in assay [13], the binding (% of control) was 100% (inactive). Further, the efflux inhibition (fraction of control) in assay [14] was -0.01 (inactive). Besides, in assay [16], the differentiation response is -3.67% (inactive).
On to `CC1(C)CC(=O)c2cn3c(nc2C1)nc1ccccc13`, for which, in assay [1], the percent of DMSO control GFP was 102% (inactive). Besides, the GFP response vs DMSO was 97.7% (inactive) in [2] and 99.1% (inactive) in assay [4]. The percent response of DMSO control in [3] was 104% (inactive). Moreover, the GFP response, % of DMSO in assay [5] is 102% (inactive). In addition, in [6], the double positive events was 55.9%. In addition, the vesicle binding response in assay [6] was 104% (inactive). Moreover, the inhibition in assay [7] was 9.63% (inactive); in [11], 17% (inactive); in [15], -6% (inactive). The superoxide response (% of plate) in assay [8] was 107% (inactive). In addition, in assay [9], the aptamer binding inhibition is -1% (inactive). Besides, the response in [10] is -25.5% (inactive); in assay [12], 3.76% (inactive). Besides, the binding (% of control) in assay [13] is 103% (inactive). Besides, the efflux inhibition (fraction of control) in [14] is -0.12 (inactive). The differentiation response in assay [16] is -6.03% (inactive).
For the compound `COc1ccc2c(c1OC)C(=O)OC2C1c2c(cc3c(c2OC)OCO3)CCN1C` (stereo not drawn), the percent of DMSO control GFP in [1] is 97.8% (inactive). The GFP response vs DMSO is 100% (inactive) in [2] and 91.4% (inactive) in assay [4]. For the same compound, the percent response of DMSO control in assay [3] was 104% (inactive). Besides, the GFP response, % of DMSO in [5] is 95.7% (inactive). Besides, the double positive events in [6] came out at 60.2%. Besides, in assay [6], the vesicle binding response was 230% (inactive). Further, the inhibition was 11% (inactive) in assay [7], -5.89% (inactive) in assay [11] and -1% (inactive) in [15]. Also, the superoxide response (% of plate) in assay [8] was 92.5% (inactive). Besides, the aptamer binding inhibition in assay [9] was 5% (inactive). Further, the response in [10] is -9.24% (inactive); in [12], -1.48% (inactive). Moreover, the binding (% of control) in assay [13] was 96.4% (inactive). Also, in assay [14], the efflux inhibition (fraction of control) is -0.29 (inactive). For the same compound, the differentiation response in [16] is -2.69% (inactive).
With `COc1ccc2c(=O)c(-c3cnn(-c4ccccc4)c3)c(C)oc2c1`, the percent of DMSO control GFP in [1] is 102% (inactive). Also, the GFP response vs DMSO in assay [2] was 101% (inactive); in [4] it was 115% (inactive). Further, the percent response of DMSO control in assay [3] was 99.6% (inactive). Also, the GFP response, % of DMSO in assay [5] is 109% (inactive). Moreover, in [6], the double positive events was found to be 58.6%. Further, in assay [6], the vesicle binding response is 153% (inactive). Further, the inhibition in [7] was -2.82% (inactive); in assay [11], 7% (inactive); in assay [15] it was -336% (inactive). In addition, the superoxide response (% of plate) in [8] was 91.1% (inactive). In addition, in assay [9], the aptamer binding inhibition is 4% (inactive). The response in [10] was -30.2% (inactive); in assay [12] it was 1.88% (inactive). Also, in [13], the binding (% of control) is 103% (inactive). Further, the efflux inhibition (fraction of control) in [14] is -0.13 (inactive). In assay [16], the differentiation response is -0.06% (inactive).
